In PubChem BioAssay:
The source made the active and inactive calls.

How the values were obtained:
[1] = E. coli DRC41 culture turbidity changes, primary screen, E. coli filamentation inducer project, strain DRC41, OD650, 48 h (AID 1152);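 also: E. coli MC1000 strain DRC41 lacking acrAB efflux pump and sulA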; details: E. coli DRC41 (acrAB sulA), higher = more signal, called active from +8 up or from −8 down
[2] = small-molecule binders of probe aLefty1, primary screen, biochemical, small-molecule microarray, 635/667 nm fluorescence (AID 1153); details: higher = more signal;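 also: score merges spot fluorescence with signal-to-noise ratio from the scanned slide images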
[3] = PSAC antagonists in infected red cells, primary screen, cell-based, P. falciparum Indochina, OD700, 1 h (AID 1154); details: P. falciparum Indochina infected RBC osmotic lysis, higher = more signal, called active from +8 up or from −8 down
[4] = PSAC antagonists in infected red cells, primary screen, cell-based, P. falciparum Indochina, OD700, 2 h (AID 1155);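 also: lysis reports solute entry through the parasite surface anion channel PSAC; channel blockers reduce lysis of infected cells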; details: P. falciparum Indochina infected erythrocytes, osmotic lysis OD700; higher = more signal, called active from +8 up or from −8 down
[5] = osmotic lysis modulators in infected erythrocytes, primary screen, PSAC antagonist project, cell-based, P. falciparum Indochina, OD700, 3 h (AID 1156); details: higher = more signal, called active from +8 up or from −8 down
[6] = PSAC antagonists in infected red cells, primary screen, cell-based, P. falciparum Indochina, OD700, 18 h (AID 1157); details: P. falciparum Indochina infected erythrocytes, osmotic lysis OD700, 18 h; higher = more signal, called active from +8 up or from −8 down
[7] = modulators of S6 phosphorylation in cells, primary screen, cell-based, A549, cytoblot, luminescence, serum-stimulated (AID 1158); details: A549 phospho-S6 cytoblot, 5 h, higher = more signal;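 also: serum-stimulated A549 lung adenocarcinoma cells; signal is phosphorylated S6 detected by cytoblot immunostaining with HRP secondary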
[8] = target: NADPH oxidase 2 (Homo sapiens) (UniProt P04839); assay: NOX2-dependent H2O2 signal modulators, primary screen, NOX inhibitor project, cell-based, HEK293-NOX2, PMA-stimulated, Amplex Red fluorescence (AID 1159); details: 45 min, higher = more signal, called active from +8 up or from −8 down; also: test concentration not given here
[9] = target: NADPH oxidase 4 (Homo sapiens) (UniProt Q9NPH5); assay: NOX4-dependent H2O2 signal modulators, primary screen, NOX inhibitor project, cell-based, HEK293-NOX4, tetracycline-induced, Amplex Red fluorescence (AID 1160); details: 45 min, higher = more signal, called active from +8 up or from −8 down
[10] = target: NADPH oxidase 5 (Homo sapiens) (UniProt Q96PH1); assay: NOX5-dependent H2O2 signal modulators, primary screen, NOX inhibitor project, cell-based, HEK293-NOX5, Amplex Red fluorescence (AID 1161); details: HEK293-NOX5, ionomycin, 45 min, higher = more signal
[11] = A549 cell viability effects, profiling panel, calcein-AM fluorescence, 48 h, basal (AID 1162); details: higher = more signal; also: test concentration not given here
[12] = adipocyte viability effects, profiling panel, cell-based, 3T3-L1 adipocytes, calcein-AM fluorescence, 48 h, basal (AID 1163); details: 3T3-L1 adipocytes viability, higher = more signal; also: test concentration not given here
[13] = HepG2 cell viability effects, profiling panel, calcein-AM fluorescence, 48 h, basal (AID 1164); details: higher = more signal; also: test concentration not given here
[14] = MM1S cell viability effects, profiling panel, calcein-AM fluorescence, 48 h, basal (AID 1165); details: higher = more signal;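 also: viability of MM1S multiple myeloma cells under basal unstimulated conditions; test concentration not given here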
[15] = basal RPMI8226 viability, no added stimulus, profiling panel, cell-based, calcein-AM fluorescence, 48 h, PK04 Diversity Set (AID 1166); details: RPMI8226 myeloma viability, higher = more signal;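 also: cells grown under basal conditions without added stimulus; test concentration not given here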
[16] = basal HepG2 mitochondrial membrane potential changes, profiling panel, cell-based, JC-1 fluorescence, 24 h, 100 nL compound (AID 1167); details: higher = more signal; also: test concentration not given here
[17] = basal 3T3-L1 adipocyte mitochondrial potential changes, profiling panel, cell-based, JC-1 fluorescence, 3T3-L1 adipocytes, 24 h, 100 nL compound (AID 1168); details: JC-1 mitochondrial fluorescence, higher = more signal, called active from +8 up or from −8 down; also: test concentration not given here
[18] = basal RPMI8226 mitochondrial membrane potential changes, profiling panel, cell-based, JC-1 fluorescence, 24 h, 100 nL compound (AID 1169); details: RPMI8226 myeloma, JC-1 mitochondrial potential fluorescence, higher = more signal; also: test concentration not given here
[19] = basal MM1S mitochondrial membrane potential changes, profiling panel, cell-based, JC-1 fluorescence, 24 h, 100 nL compound (AID 1170); details: higher = more signal; also: test concentration not given here
[20] = A549 lung cancer cell viability effects, profiling panel, resazurin fluorescence, 24 h, PK04 Diversity Set (AID 1171); details: higher = more signal, called active from +8 up or from −8 down; also: test concentration not given here

Sequence of NADPH oxidase 4 (Homo sapiens) (Q9NPH5 whole entry, looked up): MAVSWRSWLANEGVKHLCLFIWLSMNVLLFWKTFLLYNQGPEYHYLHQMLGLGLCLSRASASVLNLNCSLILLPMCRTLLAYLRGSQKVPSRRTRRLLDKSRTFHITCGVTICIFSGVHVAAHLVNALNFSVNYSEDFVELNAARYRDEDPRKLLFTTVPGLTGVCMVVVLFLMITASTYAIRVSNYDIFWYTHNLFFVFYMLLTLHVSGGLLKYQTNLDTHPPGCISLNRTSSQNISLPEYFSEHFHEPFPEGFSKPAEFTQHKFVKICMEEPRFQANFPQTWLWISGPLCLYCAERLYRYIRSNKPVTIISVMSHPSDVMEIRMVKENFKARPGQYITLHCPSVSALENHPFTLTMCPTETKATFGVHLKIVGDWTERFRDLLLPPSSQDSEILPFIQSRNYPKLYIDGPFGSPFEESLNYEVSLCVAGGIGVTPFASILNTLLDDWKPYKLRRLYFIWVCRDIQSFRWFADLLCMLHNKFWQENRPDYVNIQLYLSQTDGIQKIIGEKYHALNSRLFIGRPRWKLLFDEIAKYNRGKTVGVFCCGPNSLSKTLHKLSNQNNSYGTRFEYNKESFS
Sequence of NADPH oxidase 5 (Homo sapiens) (Q96PH1 whole entry, looked up): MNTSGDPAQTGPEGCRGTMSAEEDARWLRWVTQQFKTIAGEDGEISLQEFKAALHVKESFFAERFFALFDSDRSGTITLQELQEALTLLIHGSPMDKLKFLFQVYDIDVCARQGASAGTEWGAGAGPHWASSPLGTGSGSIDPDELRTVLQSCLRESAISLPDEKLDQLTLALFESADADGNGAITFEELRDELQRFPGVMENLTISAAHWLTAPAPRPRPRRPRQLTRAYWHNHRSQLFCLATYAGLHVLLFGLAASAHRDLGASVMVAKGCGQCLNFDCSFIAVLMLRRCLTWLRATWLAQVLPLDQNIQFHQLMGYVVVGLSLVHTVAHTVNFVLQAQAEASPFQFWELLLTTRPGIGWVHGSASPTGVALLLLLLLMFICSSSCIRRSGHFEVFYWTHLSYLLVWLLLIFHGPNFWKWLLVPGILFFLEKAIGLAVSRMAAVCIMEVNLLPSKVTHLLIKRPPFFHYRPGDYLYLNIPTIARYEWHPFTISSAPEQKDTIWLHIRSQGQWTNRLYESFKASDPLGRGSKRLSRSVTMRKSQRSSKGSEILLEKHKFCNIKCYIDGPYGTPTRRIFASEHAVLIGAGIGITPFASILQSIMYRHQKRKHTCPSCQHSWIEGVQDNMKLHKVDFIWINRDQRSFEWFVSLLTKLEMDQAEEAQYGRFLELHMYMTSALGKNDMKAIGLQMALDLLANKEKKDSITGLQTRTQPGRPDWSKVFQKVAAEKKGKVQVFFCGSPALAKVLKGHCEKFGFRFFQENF
Sequence of NADPH oxidase 2 (Homo sapiens) (P04839 whole entry, looked up): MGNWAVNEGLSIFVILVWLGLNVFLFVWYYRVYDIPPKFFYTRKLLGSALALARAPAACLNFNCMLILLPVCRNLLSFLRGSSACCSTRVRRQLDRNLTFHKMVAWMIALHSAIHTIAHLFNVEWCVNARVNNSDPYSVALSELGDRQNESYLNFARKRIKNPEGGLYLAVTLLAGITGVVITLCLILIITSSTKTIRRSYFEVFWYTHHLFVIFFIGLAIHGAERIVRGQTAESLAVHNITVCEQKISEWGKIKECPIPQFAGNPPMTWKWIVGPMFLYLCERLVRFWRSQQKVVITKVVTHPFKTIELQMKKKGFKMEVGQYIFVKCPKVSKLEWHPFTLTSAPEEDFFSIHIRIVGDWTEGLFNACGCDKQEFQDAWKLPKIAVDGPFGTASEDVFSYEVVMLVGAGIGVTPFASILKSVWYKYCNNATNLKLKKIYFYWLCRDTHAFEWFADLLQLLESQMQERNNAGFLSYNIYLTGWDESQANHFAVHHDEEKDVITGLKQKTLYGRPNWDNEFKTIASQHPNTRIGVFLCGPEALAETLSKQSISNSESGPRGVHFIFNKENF

| SMILES | z-score [1] | composite z-score [2] | z-score [3] | z-score [4] | z-score [5] | z-score [6] | z-score [7] | z-score [8] | z-score [9] | z-score [10] | z-score [11] | z-score [12] | z-score [13] | z-score [14] | z-score [15] | z-score [16] | z-score [17] | z-score [18] | z-score [19] | z-score [20] |
| --- | --- | --- | --- | --- | --- | --- | --- | --- | --- | --- | --- | --- | --- | --- | --- | --- | --- | --- | --- | --- |
| CCOC(=O)CCN1C(=O)[C@H]2[C@H]3[C@H](O)[C@H](O)CC(=NOCc4ccccc4)[C@@H]3CC[C@H]2C1=O | -0.505 (inactive) | -0.094 | 1.61 (inactive) | 0.885 (inactive) | -0.059 (inactive) | 0.429 (inactive) | -0.32 | -0.104 (inactive) | 0.593 (inactive) | 1.14 | 0.16 | 0.112 | -0.149 | -0.104 | 1.16 | -0.761 | -0.522 (inactive) | -0.043 | -0.362 | -0.0452 (inactive) |
| CO[C@@H]1COC(=O)[C@@H]2CCCN2C(=O)[C@@H](C)COC(=O)[C@H](COCc2ccccc2)NC(=O)CC=C[C@H]1C | -2.21 (inactive) | -0.111 | 0.553 (inactive) | 0.367 (inactive) | 1.29 (inactive) | 0.441 (inactive) | -0.493 | -0.363 (inactive) | -0.643 (inactive) | -0.159 | -0.427 | 0.169 | -1.5 | -0.329 | -0.0455 | -0.152 | -1.02 (inactive) | -0.156 | -0.683 | -0.366 (inactive) |
| CC(CCC(=O)OC[C@H]1O[C@H](C#Cc2ccccc2)C=C[C@@H]1Oc1ccc(C)cc1)=NO[C@@H](C)c1cn([C@H](CO)Cc2ccccc2)nn1 | -0.913 (inactive) | -0.247 | 10.5 (active) | 0.542 (inactive) | 1.78 (inactive) | -1.05 (inactive) | 0.672 | -1.54 (inactive) | -0.298 (inactive) | -0.428 | -0.487 | 0.725 | -0.982 | -0.622 | -2.17 | 0.453 | -0.346 (inactive) | 0.496 | -0.0262 | 0.555 (inactive) |
| COCCCNC(=O)[C@@]1(CCS(=O)(=O)c2ccccc2)N=C(c2ccc(OCCCO)cc2)O[C@H]1c1ccccc1 | 2.46 (inactive) | 0.812 | 28.5 (active) | 21 (active) | 1.08 (inactive) | 1.55 (inactive) | 0.326 | 3.58 (inactive) | 1.71 (inactive) | -0.339 | 2.27 | 0.217 | 1.84 | -0.345 | -0.193 | 0.887 | -0.468 (inactive) | 0.243 | 0.508 | 0.486 (inactive) |
| [N-]=[N+]=Nc1ccccc1C[C@@]1(C(N)=O)N=C(c2ccc(OCCCO)cc2)O[C@@H]1c1ccccc1 | -0.307 (inactive) | 0.506 | 27.3 (active) | 22.4 (active) | 2.73 (inactive) | 2.47 (inactive) | 1.4 | -2.2 (inactive) | 0.249 (inactive) | -1.75 | -0.391 | 1.73 | -0.515 | -2.86 | -2.94 | 0.57 | -0.433 (inactive) | -0.778 | -0.988 | -0.732 (inactive) |
| NC(=O)NCC#Cc1ccc2c(c1)[C@]1(C(=O)N2)[C@H](c2ccc(O)cc2)N2[C@H](c3ccccc3)[C@H](c3ccccc3)OC(=O)[C@H]2[C@@H]1C(=O)N1CCCCCCC1 | -0.403 (inactive) | 2.04 | 0.578 (inactive) | -0.175 (inactive) | 0.35 (inactive) | 0.197 (inactive) | 0.0459 | 1.71 (inactive) | 0.802 (inactive) | 1.2 | 1.21 | 0.139 | 1.23 | 0.561 | 0.597 | -1.08 | 1.04 (inactive) | -0.578 | -0.413 | -0.118 (inactive) |
| CN(C)C(=O)[C@@]1(Cc2ccccc2)N=C(c2ccc(OCCCO)cc2)O[C@H]1c1ccccc1CN=[N+]=[N-] | 0.374 (inactive) | 0.981 | 14.9 (active) | 1.15 (inactive) | 0.882 (inactive) | 0.0009 (inactive) | -0.474 | -1.75 (inactive) | 1.17 (inactive) | 0.163 | -0.309 | -0.562 | -0.903 | -0.74 | -2.6 | -0.12 | -0.775 (inactive) | -0.913 | -0.589 | -0.348 (inactive) |
| CC(C)(C)OC(=O)CC[C@]1(C(=O)NCc2ccccc2)N=C(c2ccc(OCCCO)cc2)O[C@H]1c1ccccc1 | 0.185 (inactive) | 1.18 | 14.6 (active) | 1.79 (inactive) | 1.14 (inactive) | 0.887 (inactive) | -0.009 | -2.22 (inactive) | -0.583 (inactive) | -1.81 | -1.02 | 0.587 | -0.329 | -1.99 | -1.14 | 0.956 | -1.1 (inactive) | -0.762 | -0.531 | 0.198 (inactive) |
| C=CC[C@@H]1C=C[C@H](ON=C[C@@H](OC)[C@H](C)C=CCC(=O)OC)[C@@H](CO)O1 | 0.324 (inactive) | 0.0533 | 0.815 (inactive) | 1.25 (inactive) | -0.335 (inactive) | 0.465 (inactive) | -0.782 | -0.022 (inactive) | -0.102 (inactive) | -0.255 | 0.812 | -0.933 | 0.623 | 0.486 | -0.939 | -0.0676 | -0.862 (inactive) | 0.461 | -0.448 | -0.498 (inactive) |
